Source: PubChem
Hits are enriched below; roughly 19% of the tested compounds scored in any of these assays.
DT40 TDP1 CPT: qHTS for Inhibitors of human tyrosyl-DNA phosphodiesterase 1 (TDP1): qHTS in cells in presence of CPT. 420,000 tested, 12% active. chicken DT40 Tdp1-/-;hTDP1 cells + 20 nM CPT, ATP luminescence, 48 h. Potency, µM (highest dose often 46.2 µM), most hits filed as inhibitors; note: nearly all actives have a fitted effect of over 55% in size
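Cell growth measured by CellTiter-Glo luminescence after a minimum 48 h, 37 C compound exposure with 20 nM CPT in Tdp1-knockout DT40 cells stably expressing hTDP1, seeded 400/well; qHTS titration format.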
TDP1 cell noCPT: qHTS for Inhibitors of human tyrosyl-DNA phosphodiesterase 1 (TDP1): qHTS in cells in absence of CPT | Potency, µM (top dose mostly 46.2 µM), usual class: inhibitors | DT40 Tdp1-/- hTDP1 cells, no CPT, ATP luminescence, 48 h | 420,000 tested, 15% active; note: nearly all actives have a fitted effect of over 55% in size
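Stably hTDP1-transfected Tdp1-null chicken DT40 cells were treated with library compounds minus camptothecin and grown for at least 48 hr at 37 °C, after which cellular ATP was quantified by luminescence.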
HT1080-NT tox: qHTS for induction of synthetic lethality in tumor cells producing 2HG: qHTS for the HT-1080-NT fibrosarcoma cell line. AID 686970, 2013. HT-1080-NT fibrosarcoma viability, CellTiter-Glo ATP luminescence, 48 h. Potency, µM (top dose mostly 46.1 µM), most hits filed as cytotoxic. 360,000 tested, 1.6% active;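 note: NT is the 2HG producing partner of a matched IDH1 knockdown line; nearly all actives have a fitted effect of over 55% in size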
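Fibrosarcoma NT cells, 750 per well in 5% FBS RPMI, were exposed to compound for 48 hours. Viability: CellTiter-Glo luminescence.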
HT1080 IDH1KD tx: qHTS for induction of synthetic lethality in tumor cells producing 2HG: qHTS for the HT-1080-IDH1KD cell line | Potency, µM (series often up to 46.1 µM), hits mostly cytotoxic | AID 686971, 2013 | HT-1080 IDH1 knockdown viability, ATP luminescence, 48 h | 360,000 tested, 2% active
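CellTiter-Glo luminescence after 48 h compound exposure at 37 degrees C of IDH1-knockdown HT-1080 cells in 5% FBS RPMI. %Activity scaled between DMSO wells and cell-free media wells, with curves fitted and assigned curve classes.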
IL-1B inflam inh: qHTS for Inhibitors of Inflammasome Signaling: IL-1-beta AlphaLISA Primary Screen; activity change, % at 57.5 µM; THP-1 LPS/ATP IL-1B secretion, AlphaLISA, 16 h; active compounds read low; 360,000 tested, 4.7% active; in the data active = activity change below about -50%; inconclusive = mostly about -30% to -49%
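THP-1 cells pretreated 1 hr with compounds (up to 57.5 uM final), then stimulated with LPS (250 ng/mL final) plus ATP (1.25 mM final); secreted IL-1B measured by AlphaLISA after 16 hr, decreased signal indicating inhibition.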
Each line names hits and unclear results; the compound was inactive in the other large screens. Unless noted, calls come from the whole dose curve; as a rule, active = well fitted curve in the direction sought with a large enough effect; inconclusive = small, poorly fitted or top-dose-only effect, or another doubt; inactive = no such curve, though single readings can be large; an effect the other way counts as inactive or inconclusive.

COc1ccc(C(=O)NCC(=O)OCC(=O)N2CCCc3ccccc32)cc1	none
N#Cc1ccc(C(C(=O)NC2CCCCC2)n2c(=O)c(-c3cc4ccccc4[nH]3)nc3ccccc32)cc1 (configuration not stated)	DT40 TDP1 CPT 14.6µM, TDP1 cell noCPT 14.6µM
CCn1c(=O)c2c(nc3n2CC(C)CN3CCc2ccccc2)n(C)c1=O (configuration not stated)	DT40 TDP1 CPT 21µM, TDP1 cell noCPT inconclusive
O=C(Nc1cccc(C(F)(F)F)c1)N(Cc1ccc(Cl)cc1)CC(O)C(F)(F)F (configuration not stated)	DT40 TDP1 CPT inconclusive, TDP1 cell noCPT inconclusive, HT1080-NT tox 16.4µM, HT1080 IDH1KD tx 18.4µM
COc1ccc(NC(=O)C2CC(c3c(F)cccc3Cl)=NO2)cc1 (configuration not stated)	TDP1 cell noCPT inconclusive
Cc1ccnc(N/N=C/c2ccccc2)n1	none
Cc1c(C#N)c(NC(=O)CCl)n(Cc2cccs2)c1C	DT40 TDP1 CPT 5.17µM, TDP1 cell noCPT 2.59µM, HT1080-NT tox 16.4µM, HT1080 IDH1KD tx inconclusive, IL-1B inflam inh -105.0
COc1ccc(C(=O)N/N=C/c2ccc(OC)c(COc3ccc(F)cc3)c2)cc1	DT40 TDP1 CPT inconclusive, TDP1 cell noCPT inconclusive
O=C1NC[C@@H](CCCCN2C[C@H](Cc3ccc(O)cc3)N(CCc3ccccc3)C(=O)C2=O)N(CCc2ccccc2)C1=O	none
O=C(COC(=O)c1ccc(CO)cc1)Nc1ccc2ccccc2c1	none
CCCSCCCNC(=O)C1CCN(C(=O)c2cc3sccc3n2C)CC1	DT40 TDP1 CPT 20.6µM, TDP1 cell noCPT 20.6µM (no result: HT1080-NT tox, HT1080 IDH1KD tx, IL-1B inflam inh)
CCOc1ccc(N(CC(=O)NC2CCCCC2)C(=O)CCC(=O)Nc2nccs2)cc1	none
COc1ccccc1OC(C)C(=O)Nc1ccccc1C(=O)NCc1cccnc1 (configuration not stated)	none
CCCCCC(=O)N1C[C@H](O)[C@@H](n2cc(-c3ccc(F)cc3)nn2)C[C@@H]1c1ccc(Cl)cc1	DT40 TDP1 CPT 18µM, TDP1 cell noCPT 18µM, HT1080-NT tox inconclusive, HT1080 IDH1KD tx inconclusive, IL-1B inflam inh inconclusive
COc1cccc(CN(C)C(=O)C2CCN(S(=O)(=O)c3cccs3)CC2)c1OC	TDP1 cell noCPT inconclusive
Cc1ccc(-n2nnnc2Sc2nc([N+](=O)[O-])nn2C)cc1C	DT40 TDP1 CPT inconclusive, TDP1 cell noCPT inconclusive, HT1080 IDH1KD tx inconclusive, IL-1B inflam inh -77
CCC1CN(C(=O)N2CCC(C(=O)NCc3ccc(F)cc3)CC2)c2ccccc2O1 (configuration not stated)	none
Cc1ccc(NC(=O)c2cccs2)cc1NC(=O)c1ccc(F)cc1	TDP1 cell noCPT inconclusive, HT1080 IDH1KD tx inconclusive, IL-1B inflam inh -60
COc1cccc(C(c2nnnn2C(C)(C)C)N2CCN(C/C=C/c3ccccc3)CC2)c1OC (configuration not stated)	DT40 TDP1 CPT inconclusive, TDP1 cell noCPT 16µM, HT1080-NT tox inconclusive
COc1ccc(-c2ccc(C)cc2)cc1[C@H]1[C@@H]2C=CCC[C@@]2(C)C(=O)N1Cc1ccccc1	DT40 TDP1 CPT inconclusive, TDP1 cell noCPT inconclusive, HT1080-NT tox inconclusive, HT1080 IDH1KD tx inconclusive
CC(C)(C)Nc1nc2nonc2nc1NC(C)(C)C	DT40 TDP1 CPT 16µM, TDP1 cell noCPT inconclusive, HT1080-NT tox inconclusive, HT1080 IDH1KD tx inconclusive, IL-1B inflam inh -68
Cn1c(=O)n(CC(=O)O)c(=O)c2c1nc1n2CCCN1CCc1ccccc1	none
CC(=O)c1ccc(N2CCN(C(=O)CCS(=O)(=O)c3ccc4c(c3)CCN4C(C)=O)CC2)cc1	DT40 TDP1 CPT 21µM, TDP1 cell noCPT inconclusive
Nc1ccc(Cl)c(S(=O)(=O)Nc2ccc(Cl)cc2)c1	DT40 TDP1 CPT inconclusive
CC(C)(C)c1ccc(OCCC(=O)NCC(c2cccs2)N2CCOCC2)cc1 (configuration not stated)	TDP1 cell noCPT inconclusive
FC(F)(F)c1cccc(-c2cncc(N3CCN(CCN4CCCC4)CC3)n2)c1	DT40 TDP1 CPT 23.1µM, TDP1 cell noCPT 16.4µM, HT1080-NT tox inconclusive, HT1080 IDH1KD tx inconclusive
COc1ccc(NC(=O)CSc2nnc3c(n2)[nH]c2ccc(S(=O)(=O)N(C)C)cc23)c(OC)c1	DT40 TDP1 CPT inconclusive, TDP1 cell noCPT inconclusive (no result: IL-1B inflam inh)
Cc1cc(NC(=O)C(C)SCC(=O)OCc2ccc([N+](=O)[O-])cc2)no1 (configuration not stated)	none
CNC(=O)c1ccccc1Sc1cccc2cccc(C(=O)O)c12	none
COc1ccc(Cl)cc1C(=O)Nn1c(-c2cccs2)nc2ccccc2c1=O	DT40 TDP1 CPT 10µM, TDP1 cell noCPT inconclusive, IL-1B inflam inh inconclusive
COc1ccc(/C=N/NC(=O)CCSc2nc3ccccc3s2)cc1OC	DT40 TDP1 CPT 13µM, TDP1 cell noCPT 29µM
COc1cc(/C=N\NC(=O)CNC(=O)C(c2ccccc2)c2ccccc2)ccc1O	none
COC(=O)[C@@]12C[C@@H](CC(=O)N3CCCC3)C(=O)N(Cc3ccc4c(c3)OCO4)C1=CCC(C)(C)C2	DT40 TDP1 CPT inconclusive, TDP1 cell noCPT inconclusive
COc1ccccc1CNC(=O)C1CCC(=O)N1C(C)C (configuration not stated)	none
Cc1ccccc1OCc1nc2ccccc2[nH]1	DT40 TDP1 CPT 23.1µM, TDP1 cell noCPT 16.4µM
Cc1cc(C)cc(NC(=O)CN2CCCN(S(=O)(=O)c3ccc(Br)s3)CC2)c1	DT40 TDP1 CPT inconclusive, TDP1 cell noCPT inconclusive, HT1080 IDH1KD tx inconclusive, IL-1B inflam inh inconclusive
CCn1c(COc2ccc(=O)n(-c3ccccc3)n2)nnc1SCc1ccccc1C	DT40 TDP1 CPT 16.4µM, TDP1 cell noCPT inconclusive
COc1cc(NC(=O)C2CC(c3c(F)cccc3Cl)=NO2)cc(OC)c1OC (configuration not stated)	DT40 TDP1 CPT inconclusive, TDP1 cell noCPT 10µM
COc1cc(C(=O)Oc2ccc3ccc(O)cc3c2)cc(OC)c1OC	TDP1 cell noCPT inconclusive
Cc1ccc(C)n1-c1ccc(C(=O)NN=C2CCCC2)cc1	none
Cc1noc(C)c1COc1ccc(C(=O)NNC(=O)c2ccccc2O)cc1	DT40 TDP1 CPT inconclusive, TDP1 cell noCPT 16µM, HT1080-NT tox inconclusive, HT1080 IDH1KD tx inconclusive
COc1ccccc1CNC(=O)CCCn1nc(C)c2sc3ccccc3c2c1=O	none (no result: HT1080-NT tox, HT1080 IDH1KD tx, IL-1B inflam inh)
COc1cc([N+](=O)[O-])ccc1NC(=O)CC1SC(=Nc2ccc(F)cc2)N(CCC2=CCCCC2)C1=O (configuration not stated)	DT40 TDP1 CPT 16µM, TDP1 cell noCPT 15µM
CC(C)(C)[C@@H]1C=C(C(=O)N2CCN(Cc3ccccc3)CC2)O[C@H](OCc2ccc(CO)cc2)C1	DT40 TDP1 CPT 13µM, TDP1 cell noCPT inconclusive
